# From PubChem BioAssay
# IDE exosite inh: exo-site inhibitors of human insulin-degrading enzyme; AID 1259349; z-score at 20 µM; purified IDE, FL-6b probe fluorescence polarization; hits give low values; P14735; 6.3% of 17,000 active;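 active = z-score of -3 or lower, meaning strong loss of probe binding signal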;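 also: His-tagged human IDE residues 42-1019 made in E. coli with 30 nM FL-6b probe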
# Target sequence (P14735 42-1019 limits assumed): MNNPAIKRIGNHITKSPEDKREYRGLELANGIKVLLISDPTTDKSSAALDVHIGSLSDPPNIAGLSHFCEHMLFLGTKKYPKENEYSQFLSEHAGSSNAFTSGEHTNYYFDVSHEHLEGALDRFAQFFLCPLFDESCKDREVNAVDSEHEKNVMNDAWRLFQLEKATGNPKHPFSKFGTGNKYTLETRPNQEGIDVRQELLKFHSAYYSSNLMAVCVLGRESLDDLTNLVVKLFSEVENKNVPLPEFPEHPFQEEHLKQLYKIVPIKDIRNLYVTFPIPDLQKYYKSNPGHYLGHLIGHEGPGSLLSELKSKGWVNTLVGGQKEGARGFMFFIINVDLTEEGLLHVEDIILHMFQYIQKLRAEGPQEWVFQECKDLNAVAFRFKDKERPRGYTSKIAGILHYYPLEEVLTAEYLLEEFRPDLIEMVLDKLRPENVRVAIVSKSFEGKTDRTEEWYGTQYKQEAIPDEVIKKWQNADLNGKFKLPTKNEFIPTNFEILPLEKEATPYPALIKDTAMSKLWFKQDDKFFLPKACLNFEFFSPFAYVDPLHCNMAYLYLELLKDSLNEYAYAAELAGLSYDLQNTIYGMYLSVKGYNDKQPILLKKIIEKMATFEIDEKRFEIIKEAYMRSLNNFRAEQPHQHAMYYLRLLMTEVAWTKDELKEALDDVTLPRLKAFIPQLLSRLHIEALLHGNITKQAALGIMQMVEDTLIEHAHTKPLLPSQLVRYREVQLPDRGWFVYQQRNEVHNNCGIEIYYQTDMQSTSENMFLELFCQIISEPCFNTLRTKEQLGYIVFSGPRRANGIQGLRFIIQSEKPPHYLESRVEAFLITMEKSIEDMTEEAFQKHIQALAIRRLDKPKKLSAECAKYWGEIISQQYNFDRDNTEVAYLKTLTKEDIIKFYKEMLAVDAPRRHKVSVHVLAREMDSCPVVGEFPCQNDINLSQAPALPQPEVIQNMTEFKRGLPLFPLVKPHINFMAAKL
# Numbers without * were called inactive; ! = a repeat was not active. The full list was thinned out, with hits kept by preference.
SMILES,IDE exosite inh
CCC(=O)N1CC(=O)N2[C@H](CO)[C@H](c3ccc(C#CC(C)C)cc3)[C@@H]2C1,3.6
C/C=C/c1ccc([C@@H]2[C@@H](CO)N3C(=O)CN(C(=O)c4ccncc4)C[C@H]23)cc1,0.78
COc1ccc(C#Cc2ccc([C@@H]3[C@@H](CO)N4CCCCN(C(=O)Nc5ccccc5)C[C@@H]34)cc2)cc1,2.1
O=C(C1CCOCC1)N1CC(=O)N2[C@H](CO)[C@@H](c3ccc(/C=C/c4ccccc4)cc3)[C@@H]2C1,-5.5*
O=C(c1ccccn1)N1CC(=O)N2[C@H](CO)[C@@H](c3ccc(C#CCc4ccccc4)cc3)[C@@H]2C1,-0.0049
O=C(c1cnccn1)N1CC(=O)N2[C@H](CO)[C@H](c3ccc(-c4cccc(F)c4)cc3)[C@@H]2C1,-0.31
O=C(NC[C@@H]1[C@@H](c2ccccc2)[C@@H](CO)N1C(=O)C1CCC1)NC1CCCC1,0.14
CN(C)CC(=O)N1C[C@@H]2N[C@H](C1)C2c1ccc(C2=CCCCC2)cc1 (some centres not stated),0.7
CC=Cc1ccc2n(c1=O)C[C@@H]1[C@@H](CO)[C@H](C(=O)N3CCOCC3)N(Cc3ccccc3)[C@H]21 (mixture of isomers),0.67
C/C=C/c1ccc([C@H]2[C@@H](CO)N(CC3CCCCC3)[C@@H]2CNC(C)C)cc1,1.1
C[C@@H]1CN([C@H](C)CO)C(=O)c2cc(NS(=O)(=O)c3cn(C)cn3)ccc2O[C@H]1CN(C)S(=O)(=O)c1ccc(F)cc1,-4.5*
CO[C@H]1CN(C)C(=O)c2cc(NC(=O)CC(F)(F)F)ccc2OC[C@H](C)N(CC2CC2)C[C@H]1C,-0.044
O=C(C[C@@H]1CC[C@H]2[C@@H](COC[C@@H](O)CN2C(=O)c2ccncc2)O1)Nc1ccc(-c2ccccc2)cc1,-1.7
CCC(=O)N1CC(=O)N2[C@H](CO)[C@@H](c3ccc(C#CCc4ccccc4)cc3)[C@H]2C1,0.71
O=C(NC[C@H]1N[C@H](CO)[C@@H]1c1ccccc1)C1CCC1,0.4
CNC[C@@H]1OCCCC[C@@H](C)Oc2ccc(N)cc2C(=O)N([C@@H](C)CO)C[C@H]1C,0.2
Cc1cccc(-c2ccc([C@@H]3[C@H]4CN(C(=O)c5cccnc5)CC(=O)N4[C@H]3CO)cc2)c1,-18*
COc1ccc(-c2ccc([C@H]3[C@@H](CO)N4C(=O)CN(C(=O)c5ccccn5)C[C@@H]34)cc2)cc1,-1.3
CC(C)c1cn(CC[C@H]2CC[C@@H](NS(=O)(=O)c3ccc(F)cc3)[C@H](CO)O2)nn1,0.21
COCC(=O)Nc1ccc2c(c1)C(=O)N(C)[C@@H]1CC[C@@H](CC(=O)N3CCc4ccccc4C3)O[C@@H]1CO2,-0.89
N#C[C@H]1[C@@H](c2ccccc2C2=CCCC2)[C@@H](CO)N1C(=O)c1cccc(F)c1,0.12
CCCC(=O)Nc1ccc2c(c1)C(=O)N(C)[C@@H]1CC[C@@H](CC(=O)NCc3cccc(F)c3)O[C@@H]1CO2,-0.59
O=C(C[C@@H]1C[C@H]2c3cc(NC(=O)NC4CCCC4)ccc3O[C@H]2[C@H](CO)O1)NCc1ccccc1F,0
COc1ccc2c3c(n(C)c2c1)[C@@H](CO)N(C(=O)c1ccncc1)CC31CN(C(C)=O)C1,0.46
O=C(c1ccccc1F)N1CC(=O)N2[C@@H](CO)[C@H](c3ccc(-c4cccnc4)cc3)[C@@H]2C1,-1.5
SMILES,IDE exosite inh
CC(C)CC#Cc1ccc([C@H]2[C@@H](CO)N3C(=O)CN(S(C)(=O)=O)C[C@H]23)cc1,3.5
COc1cccc(-c2ccc(C3[C@H]4CNC[C@@H]3N4C(=O)Nc3ccccc3OC)cc2)c1 (some centres not stated),-3.9*
O=C(Nc1ccccc1F)N1CC(=O)N2[C@H](C1)[C@@H](c1ccc(-c3ccc(F)cc3)cc1)[C@@H]2CO,-1.3
Cc1ccccc1-c1ccc([C@@H]2[C@@H](CO)N3C(=O)CN(C(=O)c4cccnc4)C[C@@H]23)cc1,-13*
Cc1noc(C)c1NC(=O)Nc1ccc2c(c1)C(=O)N(C)[C@H]1CC[C@@H](CC(=O)N[C@@H]3CCN(Cc4ccccc4)C3)O[C@H]1CO2,0.42
O=C(Nc1cccc(F)c1)N1CCCCN2[C@@H](CO)[C@H](c3ccc(C#Cc4cccnc4)cc3)[C@@H]2C1,0.046
O=C(Nc1cccc(F)c1)N1CC(=O)N2[C@H](C1)[C@@H](c1ccc(Br)cc1)[C@@H]2CO,-0.8
O=C(CC1CC1)N1CC(=O)N2[C@H](C1)[C@@H](c1ccc(C#Cc3cccc(F)c3)cc1)[C@@H]2CO,-1.5
COc1ccc(C#Cc2ccc([C@H]3[C@@H](CO)N4CCCCN(C(=O)c5ccncc5)C[C@@H]34)cc2)cc1,-6.6*
CN1CCCCN2[C@H](C1)[C@@H](c1ccc(/C=C/c3ccccc3)cc1)[C@@H]2CO,-2.5
O=C(c1ccc(F)cc1)N1C[C@@H]2N[C@H](C1)C2c1ccc(/C=C/c2ccccc2)cc1 (some centres not stated),-4.6*!
O=C(CC1CC1)N1CC(=O)N2[C@H](C1)[C@@H](c1ccc(-c3ccccc3)cc1)[C@@H]2CO,-8.9*
Cc1ccccc1S(=O)(=O)N1CC(=O)N2[C@H](C1)[C@@H](c1ccc(C#CCC(C)C)cc1)[C@@H]2CO,3
COCC(=O)N1CCCCN2[C@H](C1)[C@H](c1ccc(-c3cccc(C)c3)cc1)[C@@H]2CO,-3*
Cc1cccc(-c2ccc([C@@H]3[C@@H](CO)N4CCCCN(S(=O)(=O)c5cn(C)cn5)C[C@H]34)cc2)c1,-0.7
O=C(Cc1ccccc1)N1CC(=O)N2[C@H](C1)[C@@H](c1ccc(C3=CCCC3)cc1)[C@@H]2CO,0.99
O=C(c1ccccc1F)N1C[C@@H]2[C@H](c3ccccc31)[C@@H](CO)N2C(=O)Nc1ccccc1,-0.34
O=C(C1CCC1)N1CC(=O)N2[C@@H](CO)[C@@H](c3ccc(-c4cccnc4)cc3)[C@@H]2C1,-0.57
Cc1ccccc1-c1ccc([C@H]2[C@H]3CN(C(=O)c4ccccc4)CC(=O)N3[C@H]2CO)cc1,0.77
CCc1cnc(N2[C@H](C#N)[C@@H](c3ccc(C#CC(C)C)cc3)[C@@H]2CO)s1,2.2
Cc1cccc(-c2ccc([C@H]3[C@H](CO)N4C(=O)CN(C(=O)Cc5ccccn5)C[C@@H]34)cc2)c1,-6.9*
COc1cccc(-c2ccc(C3[C@H]4CNC[C@@H]3N4C(=O)Nc3ccccc3Cl)cc2)c1 (some centres not stated),-1.8
COc1ccccc1NC(=O)N1CC(=O)N2[C@H](CO)[C@@H](c3ccc(C#CC4CC4)cc3)[C@@H]2C1,-2
CCCC#Cc1ccc([C@@H]2[C@@H](CO)N3C(=O)CN(C(=O)c4cccnc4)C[C@H]23)cc1,-0.38
O=C(C1CCCCC1)N1CC(=O)N2[C@H](C1)[C@@H](c1ccc(-c3ccccc3F)cc1)[C@@H]2CO,-2.7
SMILES,IDE exosite inh
COc1ccccc1-c1ccc([C@H]2[C@@H](CO)N3CCCCN(C(=O)c4ccncc4)C[C@H]23)cc1,-17*
COc1cccc(C#Cc2ccc([C@H]3[C@@H](CO)N(C(=O)C4CCC4)[C@H]3C#N)cc2)c1,3.6
O=C(C1CCCCC1)N1CC(=O)N2[C@H](C1)[C@H](c1ccc(C#Cc3cccc(F)c3)cc1)[C@@H]2CO,2.1
O=C(c1cccc(F)c1)N1CC(=O)N2[C@H](C1)[C@H](c1ccc(-c3ccccc3)cc1)[C@@H]2CO,3.7
COc1ccccc1CNC(=O)C[C@@H]1CC[C@H]2[C@@H](COC[C@@H](O)CN2Cc2ccc3c(c2)OCO3)O1,-1
COCC#Cc1ccc([C@@H]2[C@@H](CO)N3C(=O)CN(C(=O)Nc4cc(F)ccc4F)C[C@H]23)cc1,2.1
O=C(c1cnccn1)N1CC(=O)N2[C@H](CO)[C@@H](c3ccc(-c4ccccc4)cc3)[C@H]2C1,-0.27
